“And” between values parts separate entries of the source, which are not always exact repeats. Equal values may be shown once. Records with an inconclusive call do not appear. Some structures have more than one record in an assay (separate samples or runs), and their calls can disagree. The source made the active and inactive calls. The calls were made as follows, unless noted: active = hit-call score of the fitted dose curve at least 0.9, where 1 is the maximum; inactive = score below 0.9.
Legend:
[1] = BSK_4H_Eotaxin3: BioMAP Diversity Plus: 4H Assay for Eotaxin 3 Biomarker Activity (AID 2283000); details: primary human endothelial cells (HUVEC); actives raise or lower the signal
Method in brief: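 Chemicals were added to human umbilical vein endothelium cultures, and Eotaxin-3 was quantified by ELISA at 24 h. Values were derived by bidirectional fitting with DMSO serving as negative control and activity baseline.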

[2] = target: human Peroxisome Proliferator-activated Receptor alpha (PPARa), PPARA (gene 5465) (UniProt Q07869); experiment: ATG_PPARa_TRANS: Attagene TRANS-FACTORIAL HepG2 Assay for human Peroxisome Proliferator-activated Receptor alpha (PPARa) (AID 2283001; active = hit-call score of the fitted dose curve at least 0.9, where 1 is the maximum;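 as to AC50: potency for gain of reporter signal over DMSO so agonist or activator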)
Chain of human Peroxisome Proliferator-activated Receptor alpha (PPARa), PPARA (gene 5465) (Q07869 whole entry, looked up, the tested form may be a part): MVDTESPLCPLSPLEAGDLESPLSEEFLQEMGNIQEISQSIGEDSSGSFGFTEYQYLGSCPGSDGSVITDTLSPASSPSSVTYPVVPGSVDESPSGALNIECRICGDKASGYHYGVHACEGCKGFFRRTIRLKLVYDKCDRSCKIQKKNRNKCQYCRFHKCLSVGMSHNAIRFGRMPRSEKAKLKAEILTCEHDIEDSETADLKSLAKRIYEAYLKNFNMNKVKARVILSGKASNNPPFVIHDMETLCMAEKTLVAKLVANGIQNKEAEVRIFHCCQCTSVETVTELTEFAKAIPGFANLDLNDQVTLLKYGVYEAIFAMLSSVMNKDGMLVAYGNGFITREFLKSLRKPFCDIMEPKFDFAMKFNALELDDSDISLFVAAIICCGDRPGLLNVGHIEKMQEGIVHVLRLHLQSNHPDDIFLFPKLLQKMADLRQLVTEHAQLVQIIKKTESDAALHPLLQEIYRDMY
Method in brief: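 Read-out is fluorescence of reporter cDNA fragments resolved by capillary electrophoresis after RT-PCR. Human HepG2 liver cells carried transfected PPARa-Gal4 chimera and GAL4-UAS reporter units, treated 24 h; activity scored as increase over DMSO.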

[3] = read-out: Intercellular Adhesion Molecule 1 (ICAM1), ICAM1 (gene 3383); experiment: BSK_3C_ICAM1: BioMAP Diversity Plus: 3C Assay for Intercellular Adhesion Molecule 1 (ICAM1) Biomarker Activity (AID 2283003); details: primary human endothelial cells (HUVEC); actives raise or lower the signal
Method in brief: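 ICAM-1 levels measured by ELISA after HUVEC cultures in the 3C system had been dosed for 24 h. Gain or loss of signal relative to DMSO was fitted in both directions.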

[4] = BSK_3C_Proliferation: Cell Proliferation Assessment in the BioMAP Diversity Plus: 3C Assay (AID 2283006); details: primary human endothelial cells (HUVEC);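 as to AC50: potency may reflect either rise or fall in cell number versus DMSO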
Method in brief: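 Read-out is total protein by SRB absorbance at 560 nm, taken as a proxy for relative cell number. Primary human umbilical vein endothelium cultured below confluence was dosed for 48 h, TCA-fixed and SRB-stained; curves were fitted bidirectionally versus DMSO.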

[5] = target: Peroxisome proliferator-activated receptor gamma (Homo sapiens) (UniProt P37231); experiment: ATG_PPARg_TRANS: Attagene TRANS-FACTORIAL HepG2 Assay for human Peroxisome Proliferator-activated Receptor-gamma (PPARg) (AID 2283007; active = hit-call score of the fitted dose curve at least 0.9, where 1 is the maximum)
Chain of Peroxisome proliferator-activated receptor gamma (Homo sapiens) (P37231 whole entry, looked up, the tested form may be a part): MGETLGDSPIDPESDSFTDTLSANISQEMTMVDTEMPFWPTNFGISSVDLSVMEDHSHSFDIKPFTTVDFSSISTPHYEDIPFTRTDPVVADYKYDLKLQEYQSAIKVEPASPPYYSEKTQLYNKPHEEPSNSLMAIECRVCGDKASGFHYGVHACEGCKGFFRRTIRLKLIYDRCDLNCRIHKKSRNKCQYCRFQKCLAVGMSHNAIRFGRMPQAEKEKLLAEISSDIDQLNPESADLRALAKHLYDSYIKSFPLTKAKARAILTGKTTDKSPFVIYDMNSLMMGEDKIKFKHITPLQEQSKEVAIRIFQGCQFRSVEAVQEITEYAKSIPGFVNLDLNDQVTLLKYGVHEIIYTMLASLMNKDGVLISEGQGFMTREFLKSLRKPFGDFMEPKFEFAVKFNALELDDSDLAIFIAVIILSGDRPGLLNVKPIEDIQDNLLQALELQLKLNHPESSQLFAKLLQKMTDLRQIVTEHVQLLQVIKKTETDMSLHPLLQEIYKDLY
Method in brief: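 HepG2 cells are transiently transfected with GAL4-UAS reporter units driven by chimeric NR-Gal4 fusions and dosed for 24 h. Reporter mRNA is quantified by RT-PCR, 6-FAM labelling, HpaI digestion and capillary electrophoresis. Induction is scored against DMSO.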

[6] = target: Nuclear receptor subfamily 1 group I member 2 (Homo sapiens) (UniProt O75469); experiment: ATG_PXR_TRANS: Attagene TRANS-FACTORIAL HepG2 Assay for human Pregnane X Receptor (PXR) (AID 2283008; active = hit-call score of the fitted dose curve at least 0.9, where 1 is the maximum)
Method in brief: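 HepG2 cells transiently transfected with GAL4-UAS reporter units and PXR-Gal4 chimera, exposed 24 h. Reporter mRNA quantified by RT-PCR, fluorescent labelling, HpaI digestion and capillary electrophoresis; gain of signal vs DMSO.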

[7] = target: human Retinoic Acid Receptor gamma (RARg), RARG (gene 5916) (UniProt P13631); experiment: ATG_RARg_TRANS: Attagene TRANS-FACTORIAL HepG2 Assay for human Retinoic Acid Receptor gamma (RARg) (AID 2283009; active = hit-call score of the fitted dose curve at least 0.9, where 1 is the maximum)
Chain of human Retinoic Acid Receptor gamma (RARg), RARG (gene 5916) (P13631 whole entry, looked up): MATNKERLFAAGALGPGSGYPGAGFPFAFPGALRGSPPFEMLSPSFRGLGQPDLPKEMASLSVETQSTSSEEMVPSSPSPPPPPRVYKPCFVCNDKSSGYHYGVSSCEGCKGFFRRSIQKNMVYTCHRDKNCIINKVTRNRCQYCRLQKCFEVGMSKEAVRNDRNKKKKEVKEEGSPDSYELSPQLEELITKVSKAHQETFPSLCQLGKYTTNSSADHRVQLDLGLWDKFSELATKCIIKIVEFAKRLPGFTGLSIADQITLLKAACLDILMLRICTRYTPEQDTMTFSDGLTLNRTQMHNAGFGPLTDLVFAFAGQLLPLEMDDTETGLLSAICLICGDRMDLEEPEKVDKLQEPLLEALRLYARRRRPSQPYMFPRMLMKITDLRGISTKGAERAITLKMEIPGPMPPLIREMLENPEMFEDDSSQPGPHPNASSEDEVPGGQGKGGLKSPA
Method in brief: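 Transient transfection of HepG2 with multi-reporter constructs, then 24 h chemical treatment. Total RNA isolated, reverse-transcribed, PCR-amplified, fluorescently labelled and resolved by capillary electrophoresis; activity scored as mRNA induction versus DMSO.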

[8] = target: human RAR-related Orphan Receptor beta (RORb), RORB (gene 6096) (UniProt Q92753); experiment: ATG_RORb_TRANS: Attagene TRANS-FACTORIAL HepG2 Assay for human RAR-related Orphan Receptor beta (RORb) (AID 2283010; active = hit-call score of the fitted dose curve at least 0.9, where 1 is the maximum)
Chain of human RAR-related Orphan Receptor beta (RORb), RORB (gene 6096) (Q92753 whole entry, looked up, the tested form may be a part): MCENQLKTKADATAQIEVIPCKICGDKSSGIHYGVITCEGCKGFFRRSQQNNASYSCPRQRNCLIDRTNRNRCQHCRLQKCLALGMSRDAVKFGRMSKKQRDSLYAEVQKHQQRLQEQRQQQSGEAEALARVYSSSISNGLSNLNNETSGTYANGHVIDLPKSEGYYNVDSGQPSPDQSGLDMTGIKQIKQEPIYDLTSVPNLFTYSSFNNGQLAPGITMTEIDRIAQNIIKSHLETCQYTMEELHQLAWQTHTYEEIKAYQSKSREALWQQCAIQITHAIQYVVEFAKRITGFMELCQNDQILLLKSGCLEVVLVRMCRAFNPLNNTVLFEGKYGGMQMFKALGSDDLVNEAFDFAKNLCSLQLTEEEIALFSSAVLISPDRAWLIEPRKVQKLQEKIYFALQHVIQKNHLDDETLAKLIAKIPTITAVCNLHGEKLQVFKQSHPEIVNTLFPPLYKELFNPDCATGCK
Method in brief: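 Readout is reporter-gene mRNA induction, detected as fluorescence after RT-PCR and capillary electrophoresis, fitted for gain of signal against DMSO controls. Transiently transfected HepG2 liver cells carrying GAL4-UAS reporter constructs were treated for 24 hours.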

[9] = target: human RAR-related Orphan Receptor gamma (RORg), RORC (gene 6097) (UniProt P51449); experiment: ATG_RORg_TRANS: Attagene TRANS-FACTORIAL HepG2 Assay for human RAR-related Orphan Receptor gamma (RORg) (AID 2283011; active = hit-call score of the fitted dose curve at least 0.9, where 1 is the maximum;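 as to AC50: potency for induction of reporter transcripts above DMSO so activators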)
Chain of human RAR-related Orphan Receptor gamma (RORg), RORC (gene 6097) (P51449 whole entry, looked up, the tested form may be a part): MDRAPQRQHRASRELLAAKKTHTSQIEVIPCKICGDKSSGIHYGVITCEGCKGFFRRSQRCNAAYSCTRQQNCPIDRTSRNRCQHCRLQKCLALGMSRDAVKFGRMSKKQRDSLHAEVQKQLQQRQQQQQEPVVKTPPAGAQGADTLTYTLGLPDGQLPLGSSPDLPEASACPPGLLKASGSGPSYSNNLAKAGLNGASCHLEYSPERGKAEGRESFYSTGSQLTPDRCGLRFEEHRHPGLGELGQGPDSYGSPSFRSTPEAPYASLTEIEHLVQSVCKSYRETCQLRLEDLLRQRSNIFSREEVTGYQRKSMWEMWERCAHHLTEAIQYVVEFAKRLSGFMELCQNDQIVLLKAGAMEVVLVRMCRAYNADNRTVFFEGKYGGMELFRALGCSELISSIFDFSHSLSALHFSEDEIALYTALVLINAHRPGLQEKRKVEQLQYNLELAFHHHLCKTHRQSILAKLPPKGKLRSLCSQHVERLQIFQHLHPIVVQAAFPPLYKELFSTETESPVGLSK
Method in brief: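 First, HepG2 liver cells were transfected with GAL4-UAS-driven reporter constructs and the RORg-Gal4 fusion. Next, they were treated with chemical for 24 h. Finally, reporter mRNA was quantified by RT-PCR and capillary electrophoresis, with upward activity fitted against DMSO.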

[10] = target: human Retinoid X Receptor beta (RXRb), RXRB (gene 6257) (UniProt P28702); experiment: ATG_RXRb_TRANS: Attagene TRANS-FACTORIAL HepG2 Assay for human Retinoid X Receptor beta (RXRb) (AID 2283013; active = hit-call score of the fitted dose curve at least 0.9, where 1 is the maximum)
Chain of human Retinoid X Receptor beta (RXRb), RXRB (gene 6257) (P28702 whole entry, looked up, the tested form may be a part): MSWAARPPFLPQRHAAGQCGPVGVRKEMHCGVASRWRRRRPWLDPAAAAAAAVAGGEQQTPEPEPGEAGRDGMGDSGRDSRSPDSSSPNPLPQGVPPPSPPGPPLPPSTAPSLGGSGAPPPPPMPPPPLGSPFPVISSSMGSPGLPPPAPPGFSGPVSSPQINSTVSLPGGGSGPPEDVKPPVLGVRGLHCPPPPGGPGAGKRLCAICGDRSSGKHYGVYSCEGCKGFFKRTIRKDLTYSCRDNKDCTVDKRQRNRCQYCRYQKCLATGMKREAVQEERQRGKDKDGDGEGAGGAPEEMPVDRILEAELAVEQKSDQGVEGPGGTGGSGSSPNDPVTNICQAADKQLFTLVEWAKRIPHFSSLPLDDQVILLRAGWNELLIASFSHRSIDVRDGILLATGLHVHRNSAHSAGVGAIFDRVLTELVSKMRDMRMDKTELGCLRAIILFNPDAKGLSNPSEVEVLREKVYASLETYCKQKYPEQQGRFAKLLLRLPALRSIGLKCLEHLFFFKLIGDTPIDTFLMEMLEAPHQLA
Method in brief: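 Transfect HepG2 with GAL4-UAS multi-reporter constructs (chimeric NR-Gal4, TRANS format); dose compound 24 h; isolate RNA, RT-PCR, FAM primer extension, HpaI digest; quantify by capillary electrophoresis; positive direction vs DMSO.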

[11] = target: human Thyroid Receptor alpha (THRa1), THRA (gene 7067) (UniProt P10827); experiment: ATG_THRa1_TRANS: Attagene TRANS-FACTORIAL HepG2 Assay for human Thyroid Receptor alpha (THRa1) (AID 2283014; active = hit-call score of the fitted dose curve at least 0.9, where 1 is the maximum)
Method in brief: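 Reporter transcript induction, read by capillary electrophoresis of 6-FAM-labelled RT-PCR products, reflects activity of a transfected THRa1-Gal4 fusion in HepG2 liver cells. Cells were dosed for 24 h; activity was fitted in the positive direction against DMSO.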

[12] = read-out: E-selectin (Homo sapiens) (UniProt P16581); experiment: BSK_3C_Eselectin: BioMAP Diversity Plus: 3C Assay for Eselectin Biomarker Activity (AID 2283015); details: primary human endothelial cells (HUVEC); actives raise or lower the signal;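 also: cell surface E-selectin protein quantified by ELISA 24 h after dosing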
Method in brief: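 ELISA read-out of E-selectin on endothelial monolayers after 24 h chemical treatment. Human umbilical vein primary cells served as the system, with DMSO defining baseline activity for bidirectional fitting.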

[13] = read-out: Interleukin-1 alpha (IL1a), IL1A (gene 3552); experiment: BSK_BE3C_IL1a: BioMAP Diversity Plus: BE3C Assay for Interleukin-1 alpha (IL1a) Biomarker Activity (AID 2283016); details: primary human bronchial epithelial cells; actives raise or lower the signal
Method in brief: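 BE3C primary human bronchial epithelium; cpd 24 h; IL-1a by ELISA; bidirectional fit vs DMSO; parallel SRB (0.1% SRB, 10% TCA fix, 560 nm) for cytotoxicity.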

[14] = read-out: Monocyte Chemoattractant Protein-1 (MCP1), CCL2 (gene 6347); experiment: BSK_3C_MCP1: BioMAP Diversity Plus: 3C Assay for Monocyte Chemoattractant Protein-1 (MCP1) Biomarker Activity (AID 2283017); details: primary human endothelial cells (HUVEC); actives raise or lower the signal
Method in brief: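 ELISA read-out of MCP-1 from human umbilical vein endothelial cell cultures harvested 24 h post-dosing. Gain or loss of signal was fitted relative to DMSO.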

[15] = read-out: Monocyte Chemoattractant Protein-1 (MCP1), CCL2 (gene 6347); experiment: BSK_4H_MCP1: BioMAP Diversity Plus: 4H Assay for Monocyte Chemoattractant Protein-1 (MCP1) Biomarker Activity (AID 2283018); details: primary human endothelial cells (HUVEC); actives raise or lower the signal
Method in brief: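 ELISA read-out of MCP-1 from human vascular endothelial primary cells taken at 24 hours after compound exposure. Activity was fitted in both directions relative to DMSO, which served as negative control.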

[16] = read-out: Human Leukocyte Antigen - DR isotype (HLADR), HLA-DRA (gene 3122); experiment: BSK_3C_HLADR: BioMAP Diversity Plus: 3C Assay for Human Leukocyte Antigen - DR isotype (HLADR) Biomarker Activity (AID 2283019); details: primary human endothelial cells (HUVEC); actives raise or lower the signal
Method in brief: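 ELISA readout of surface HLA-DR on human umbilical vein endothelium, taken 24 h after chemical treatment. Gain- and loss-of-signal were both fitted relative to DMSO.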

[17] = target: Retinoic acid receptor alpha (Homo sapiens) (UniProt P10276); experiment: ATG_RARa_TRANS: Attagene TRANS-FACTORIAL HepG2 Assay for human Retinoic Acid Receptor alpha (RARa) (AID 2283005; active = hit-call score of the fitted dose curve at least 0.9, where 1 is the maximum)
Chain of Retinoic acid receptor alpha (Homo sapiens) (P10276 whole entry, looked up, the tested form may be a part): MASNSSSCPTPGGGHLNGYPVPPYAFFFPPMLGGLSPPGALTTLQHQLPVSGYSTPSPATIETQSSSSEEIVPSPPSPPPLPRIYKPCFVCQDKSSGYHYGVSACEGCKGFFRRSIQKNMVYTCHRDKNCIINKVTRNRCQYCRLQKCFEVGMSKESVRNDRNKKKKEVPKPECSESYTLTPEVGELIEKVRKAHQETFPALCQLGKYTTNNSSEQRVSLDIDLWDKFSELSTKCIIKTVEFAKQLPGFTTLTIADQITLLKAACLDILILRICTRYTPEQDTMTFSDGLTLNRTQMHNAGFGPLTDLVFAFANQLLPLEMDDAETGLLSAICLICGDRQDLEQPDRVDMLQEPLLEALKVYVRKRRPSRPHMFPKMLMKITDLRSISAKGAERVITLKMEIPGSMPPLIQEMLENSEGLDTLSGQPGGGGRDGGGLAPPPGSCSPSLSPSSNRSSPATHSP
Method in brief: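 Reporter transcripts, measured by RT-PCR with fluorescent labeling and capillary electrophoresis after 24 h dosing, reflect activity of an exogenous human RARa–GAL4 fusion in transiently transfected HepG2. Fitted for increase relative to DMSO.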

[18] = target: Retinoic acid receptor RXR-alpha (Homo sapiens) (UniProt P19793); experiment: ATG_RXRa_TRANS: Attagene TRANS-FACTORIAL HepG2 Assay for human Retinoid X Receptor alpha (RXRa) (AID 2283012; active = hit-call score of the fitted dose curve at least 0.9, where 1 is the maximum)
Chain of Retinoic acid receptor RXR-alpha (Homo sapiens) (P19793 whole entry, looked up, the tested form may be a part): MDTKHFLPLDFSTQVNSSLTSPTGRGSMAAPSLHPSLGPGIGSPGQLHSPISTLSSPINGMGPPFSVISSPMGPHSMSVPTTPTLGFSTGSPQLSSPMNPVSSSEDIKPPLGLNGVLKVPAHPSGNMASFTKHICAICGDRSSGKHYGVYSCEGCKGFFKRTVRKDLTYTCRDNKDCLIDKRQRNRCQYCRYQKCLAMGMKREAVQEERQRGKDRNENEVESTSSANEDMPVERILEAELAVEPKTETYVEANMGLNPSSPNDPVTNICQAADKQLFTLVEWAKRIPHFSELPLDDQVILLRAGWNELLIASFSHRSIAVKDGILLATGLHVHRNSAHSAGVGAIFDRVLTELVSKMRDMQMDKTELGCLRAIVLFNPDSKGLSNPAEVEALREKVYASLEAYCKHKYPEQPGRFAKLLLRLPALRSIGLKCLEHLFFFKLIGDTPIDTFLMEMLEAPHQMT
Method in brief: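 Transient transfection of human HepG2 with multiple GAL4-UAS reporter constructs; 24 h compound exposure; total RNA isolated, reverse-transcribed, PCR-amplified, 6-FAM labelled, HpaI-cut, resolved by capillary electrophoresis. Positive-direction fit versus DMSO.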

[19] = target: human Peroxisome Proliferator-activated Receptor delta (PPARd), PPARD (gene 5467) (UniProt Q03181); experiment: ATG_PPARd_TRANS: Attagene TRANS-FACTORIAL HepG2 Assay for human Peroxisome Proliferator-activated Receptor delta (PPARd) (AID 2283002; active = hit-call score of the fitted dose curve at least 0.9, where 1 is the maximum)
Chain of human Peroxisome Proliferator-activated Receptor delta (PPARd), PPARD (gene 5467) (Q03181 whole entry, looked up, the tested form may be a part): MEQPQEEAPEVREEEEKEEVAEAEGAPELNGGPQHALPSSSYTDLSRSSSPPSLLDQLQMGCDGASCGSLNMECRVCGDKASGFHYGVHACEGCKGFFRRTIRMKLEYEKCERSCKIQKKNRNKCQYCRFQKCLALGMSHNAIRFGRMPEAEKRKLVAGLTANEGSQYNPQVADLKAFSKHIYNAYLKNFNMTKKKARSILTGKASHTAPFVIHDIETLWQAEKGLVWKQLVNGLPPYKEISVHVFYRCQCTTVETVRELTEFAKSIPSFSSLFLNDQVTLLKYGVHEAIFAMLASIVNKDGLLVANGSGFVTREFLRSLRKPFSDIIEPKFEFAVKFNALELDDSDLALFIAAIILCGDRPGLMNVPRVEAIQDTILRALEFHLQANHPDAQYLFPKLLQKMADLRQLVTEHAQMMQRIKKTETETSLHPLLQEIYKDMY
Method in brief: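 Transient HepG2 transfection (multiple GAL4-UAS RTUs, chimeric receptor-Gal4); 24 h dosing; total RNA → oligo(dT) RT → PCR → 6-FAM primer extension → HpaI cut → CE. Positive direction vs DMSO.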

Measured: AC50

Chain of E-selectin (Homo sapiens) (P16581 whole entry, looked up): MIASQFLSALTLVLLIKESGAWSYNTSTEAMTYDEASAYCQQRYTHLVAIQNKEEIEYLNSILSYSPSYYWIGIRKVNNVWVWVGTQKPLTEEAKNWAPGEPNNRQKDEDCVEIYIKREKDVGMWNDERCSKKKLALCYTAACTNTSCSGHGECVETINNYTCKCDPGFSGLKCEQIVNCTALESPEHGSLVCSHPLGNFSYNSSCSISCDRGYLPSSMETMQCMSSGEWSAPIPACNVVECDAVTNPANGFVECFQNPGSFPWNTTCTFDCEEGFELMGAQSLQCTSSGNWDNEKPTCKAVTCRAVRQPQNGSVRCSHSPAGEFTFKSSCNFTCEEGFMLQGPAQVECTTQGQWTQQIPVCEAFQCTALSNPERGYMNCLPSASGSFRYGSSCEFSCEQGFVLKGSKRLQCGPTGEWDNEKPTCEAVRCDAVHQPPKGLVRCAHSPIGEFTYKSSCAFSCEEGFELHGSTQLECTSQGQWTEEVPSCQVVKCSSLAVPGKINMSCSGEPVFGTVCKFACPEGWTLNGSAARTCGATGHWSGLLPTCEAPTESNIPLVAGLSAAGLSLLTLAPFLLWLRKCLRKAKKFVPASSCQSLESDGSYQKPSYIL

O=C(O)C(F)(F)C(F)(F)C(F)(F)C(F)(F)C(F)(F)C(F)(F)C(F)(F)C(F)(F)C(F)(F)C(F)F
inactive: [1] | [3] | [7] | [8] | [11] | [12] | [14] | [15] | [16]
active: [1] 29.1 µM | [2] 19.4 µM | [4] 56.7 µM and 47 µM | [5] 25.8 µM | [6] 64.5 µM | [9] 50 µM | [10] 66 µM | [13] 17.8 µM and 14.6 µM | [14] 47.1 µM | [15] 30 µM | [16] 37.5 µM

O=C(O)C(F)(F)C(F)(F)C(F)F
not listed: [6] | [7] | [8] | [11] | [19]
inactive: all other assays above

O=C(O)C(F)(F)C(F)(F)C(F)(F)C(F)(F)C(F)(F)C(F)(F)C(F)(F)C(F)(F)C(F)(F)C(F)(F)C(F)(F)C(F)(F)C(F)(F)F
active: [1] 1.32 µM | [4] 1.29 µM and 252 nM
inactive: [1] | [19] | [3] | [17] | [5] | [6] | [7] | [8] | [9] | [18] | [10] | [12] | [13] | [14] | [15] | [16]

O=C(O)C(F)(OC(F)(F)C(F)(OC(F)(F)C(F)(F)C(F)(F)F)C(F)(F)F)C(F)(F)F (stereo unspecified)
inactive: [1] | [19] | [3] | [17] | [4] | [5] | [6] | [7] | [8] | [18] | [10] | [12] | [13] | [14] | [15] | [16]
active: [10] 41.7 µM

OCCCC(F)(F)C(F)(F)C(F)(F)F
not listed: [6] | [8] | [9] | [11] | [17]
inactive: all other assays above

CC(C)(C)C(=O)CC(=O)C(F)(F)C(F)(F)C(F)(F)F
active: [4] 43.3 µM and 44.3 µM | [16] 30 µM
inactive: [1] | [2] | [19] | [3] | [17] | [5] | [6] | [7] | [8] | [9] | [10] | [12] | [13] | [14] | [15] | [16]

— PubChem BioAssay (EPA / NIEHS)
